Structures are written as SMILES. Values joined by “and” are separate entries in the source; they are usually repeats but may differ in a detail not shown here. Equal entries are not always repeated. About 83,000 compounds went through this panel and 20% of them were active in at least one assay; those are over-represented in the sample as a whole.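 The test compound was applied at a single concentration to cells in 96-well plates for 48 hours, and percent growth was recorded.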 A number with no mark means an inactive call. Active and inactive are the calls of the source. Where a SMILES comes first, the peptide text is derived from it. The star is where a group is joined. Trt = c1ccc(C(c2ccccc2)(c2ccccc2)*)cc1; Cbz = O=C(OCc1ccccc1)*

One assay concerns SNB-19 CNS. Kind of assay: NCI-60 one-dose screen, 48 h (100 = growth as untreated, 0 = no growth, -100 = all killed). Conditions: 10 µM. How it is done:
Growth inhibition of the SNB-19 human tumor cell line is measured as a screen for anti-cancer activity. Cells are grown in 96 well plates and exposed to the test compound for 48 hours. Compounds are tested at a single concentration, which is 10^-5 M for most compounds. The reported endpoint is percent growth (GI% or GIPRCNT), where numbers from 0 - 100% represent growth inhibition, and numbers from -100% - 0 represent cell death. For example, a value of 40 represents 60% growth inhibition. A value of 0 means no net growth occurred over the course of the experiment. A value of -40 indicates 40% of cells at the beginning of the experiment died by the end of the experiment. A value of -100 means all cells are dead at the end of the experiment.
NCI-60 Human Tumor Cell Lines Screen was performed using the standard one-dose NCI protocol, which is described in more detail at https://dtp.cancer.gov/discovery_development/nci-60/default.htm.
Compounds with GIPRCNT values below 10 were considered active. Activity score was based on GIPRCNT using the following formula: […]
Score is 0 for GIPRCNT values of 100 or above, 50 for GIPRCNT values of 0, and 100 for GIPRCNT values of -100.
`CN(C)C(=O)c1ccc(SC(=S)NCc2ccccc2)cc1`: the growth was 109%.
Still for that read-out and setting: the same measure for `O=C(Nc1c(Cl)cccc1Cl)Oc1cccc2cccnc12`: 56.4%.

Staying with this assay, now noted: 10 µM unless noted.
Regarding `CCC(c1cccc(O)c1)C(CC)c1cccc(O)c1` (stereo not given), the growth was 71.2%.
Same read-out and setting: the same measure for `c1ccc2c(c1)Nc1cc3ccccc3cc1N2`: 57.1%.
Still for that read-out and setting: next, `Oc1c(Br)c(Br)c(O)c(Br)c1Br`: 106%; `Cc1cc(N)c2ccccc2[n+]1CCCCCCCCCC[n+]1c(C)cc(N)c2ccccc21`: 21.3% and 12.5%.
On the same count and under the same terms, the same measure for `CCCCCCCCCCCCCCNCc1ccccc1`: 85.6%; for `Cc1ccc2nc(C[n+]3ccc4ccccc4c3)ccc2c1`: 46.5%; for `CCN1/C(=C\c2cc[n+](CC)c3ccccc23)C=Cc2ccccc21`: 17.1%.
With `CC(=O)C(=Cc1ccc(C=C(C(C)=O)C(C)=O)cc1)C(C)=O`, the growth was 19.1%.
The same measure, in the same setting: next, `O=C(Oc1cccc2cccnc12)c1ccccc1`: 93.7% and 108%; `CC(=Nc1ccc(N(C)C)cc1)c1ccccc1`: 45%; `CN(C)c1ccc(N=Nc2cccc3ccccc23)cc1`: 100%.
Same read-out and setting: the same measure for `O=C1c2ccccc2C(=O)c2sc(Nc3ccc(Cl)cc3)nc21`: 79.5%; for `O=C(Nc1ccccc1)Oc1c(Cl)c(Cl)c(Cl)c(Cl)c1Cl`: 93.5% and 100%.
On the same count and under the same terms, the same measure for `O=C1c2ccccc2C(=O)c2sc(Nc3cccc(Cl)c3)nc21`: 42.8%; for `C=CCOc1ccc(N=NC(C#N)C#N)cc1`: 94%; for `Nc1nc(N)c2c(ccc3c2ccn3Cc2cccc([N+](=O)[O-])c2)n1`: -92.2% (active).
On to `N#CSCc1ccc(Cl)c(CSC#N)c1`, for which the growth was 61.5%.
Same read-out and setting: next, `O=C(Nc1ccccc1)c1cc(Cl)ccc1O`: 41.3%.
In the case of `Cc1ccc(NS(=O)(=O)c2ccc(C)cc2)cc1`, the growth was 106% and 102%.
Take `COC(=O)C(CSC(c1ccccc1)(c1ccccc1)c1ccccc1)NC(=O)C(CC(N)=O)NC(=O)OCc1ccccc1` (stereo not drawn) (Cbz-Asn-Cys(Trt)-OMe; configuration not given here): the growth was 56.2%.
Still for that read-out and setting: next, `CCOC(=O)/C=C/c1ccc([N+](=O)[O-])o1`: 97.2%; `CCN(CC)CC(C)(C)C(=O)/C=C/c1ccc(Cl)c(Cl)c1`: -30.1% (active); `CCC(CC)COC(=O)c1ccc(O)c(O)c1`: 74.6%.
Same read-out and setting: next, `Cc1ccc(C(=Nc2ccccc2)N=P(c2ccccc2)(c2ccccc2)c2ccccc2)cc1`: -15.8% (active).
For the compound `CN(C)c1ccc(/C=N/N=C(\C#N)[S][Sn]([Cl])([c]2ccccc2)[c]2ccccc2)cc1`, the growth is 89.6%.
The same measure, in the same setting: the same measure for `CNc1ccc2c(c1)c1ccccc1n2C`: 111%; for `O=[N+]([O-])c1ccc2c(N=Nc3ccc4ccccc4c3O)c(O)cc(S(=O)(=O)O)c2c1`: 79.7%.
Same read-out and setting: the same measure for `Cn1c2c(c3ccccc31)CCN1C[C@@H]3CCCC[C@H]3C[C@@H]21`: 18.3%; for `NC(=O)/C=C/C(=O)c1c(Cl)cccc1Cl`: 9.41% (active).
Turning to `N[C@H](C(=O)O)[C@@H]1CC(Cl)=NO1`, the growth was 30.6% [20 µM].
Still for that read-out and setting: next, `CNC(=O)N/N=C/c1ccc([N+](=O)[O-])o1`: 94.9%; `O=C1c2ccccc2C(=O)N1c1ccccc1`: 105%; `O=C(/C=C\c1cc(Br)ccc1O)/C=C/c1cc(Br)ccc1O`: -52.7% (active).
Same read-out and setting: the same measure for `CCC1OC(OC)C=CC1=O` (stereo not given): 91.5%.
Same read-out and setting: next, `O=C1C2=C(Nc3cc([N+](=O)[O-])ccc3N2)OC1c1c2ccccc2cc2ccccc12` (stereo not given): 40.2%; `O=C(O)C1C2CC3C(OC(=O)C31)C2Br` (stereo not given): 97.3% and 107%.

The assay is the same for the next values; noted with them: 100 µM.
Regarding `CN(C)C(=O)c1ccc(SC(=S)NCc2ccccc2)cc1`, the growth is -0.973% (active).
Same read-out and setting: the same measure for `O=C(Nc1c(Cl)cccc1Cl)Oc1cccc2cccnc12`: 25.8%.

The values are drawn from PubChem BioAssay (NCI).
